The sequences below were run on VDR:RXRa (NR concentration 270 nM, RXRa partner concentration 90 nM) (assay: PBM binding z-score (relative to random genomic background probes); higher = stronger binding; sequences stand for … in GC…GCGATTGACAGCGTAGAATGAAGG).
Protocol: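 Protein-binding microarray (Agilent 4x180K custom design, double-stranded 60-nt probes: 5' GC cap, 34-nt variable region, 24-nt constant primer region; full probe sequence given). Purified or IVT nuclear receptor:RXRα heterodimers (3:1 NR:RXRα, mostly 270:90 nM) or homodimers were incubated for 1 h in PBS with 2% milk and no ligand, then detected with Alexa488 antibodies. Fluorescence from o1-orientation probes (~5 replicates averaged) was converted to z-scores against 500 random hg19 background probes. Variable regions are seed direct-repeat (DR0–DR5) sites, all their single-nucleotide variants and half-site ablations.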

| Sequence | PBM binding z-score |
| --- | --- |
| ACCATTAGTTGAGACGAGGGCAACCGATAGGTTG | 0.755 |
| CGAACTAGGTCATGCAGGACAGTGAATACATTGA | 4.23 |
| ACAGACAGGTGAGTGTAGGTAACTCAGCTGGACG | -0.371 |
| GCTTGTAGATCAAGGATAAGAAAGACTAAGCTAA | -0.525 |
| CGTCCAAGGTCAAGGTCAGTGATAGAGACTCGAA | 4.95 |
| ACTAGCAGGCCAAGTTTGGATCACTCAAACAAAG | -0.621 |
| ACAGACAGGTGATGTAGGTAACTCAGGCTATCAT | -0.00251 |
| CCTACTGGGCCAAAAAGATCATTGATGCCGATAA | -0.303 |
| CCTGCGAGGTCAATGGTCAGCTAAAGCAGCTCGC | 4.73 |
| TAGCCTAGGTCATGCGAGCCAGTATAGTGTCGGC | 1.92 |
| CCAAGTTGGTCAGGAGGTCACACACCGGATATGA | 4.08 |
| CGAACCAGGTCATCCAGGACAGTGAATACATTGA | 5.42 |
| ACTATTAGTTGAGACGAGGGCGACCGATAGGTTG | 0.133 |
| ATCTCTAGGTAAAGATAGTTCAGTAAATGCAAAT | 1.22 |
| ACTATTAGTTGAGCCGAGGGCAACCGATAGGTTG | 0.613 |
| TCTGCTAGGTCAGTTGGTCAGCTAGCGAGCTGCC | -0.184 |
| GCATATAGGTAATACAAGGTGAAAATCCGATTGT | 0.212 |
| TCTGCTAGGTCAACGATGGTCAGCTACTCTGCTA | 1.68 |
| ATATGTAGGTTAAGGGTCATTCAAGTTGGTTCGC | 5.82 |
| ATCGAAATGTCGACGAGGTGAGTATACACCGTTT | 0.509 |

| Sequence | PBM binding z-score |
| --- | --- |
| GAGACTGGGGCAAAGCAGGTTACCATAAGGTTGG | 0.398 |
| CCTTACTGGTCACTGACAGGTTATAGCATTTGGA | 0.592 |
| CTCTAAAGGTCGTGCTCAGGTGAGTATACCAAAC | 3.27 |
| CCTGCTAGGTCAATGGTCAGCGAAAGCAGCTCGC | 0.881 |
| CCTACTGGGCCAAAAAGCTCATTGATGCCGATAA | -0.648 |
| TCTTGTAGATCAACAGGAGGTTAAAAAAGATCGA | 0.744 |
| ACAGACAGGTGAGTGAAGTTAACTCAGCTGGACG | -0.576 |
| CCTAGGAGGACAACAGGAGGTCAGAGCTGCCAGA | 2.09 |
| TCATATAGGTAAACAGGTAAAAGTCCGTAAGTTA | 1.29 |
| TCATATAGGTAAACAGTTGAAAGTCCGTAAGTTA | 1.13 |
| TCTCGGAGGACACGAAGCTCAGAGCTTTCCAGAG | -0.415 |
| CAAACTACGTCAAAGGTCAAAGTCGAGCCAACCA | 5.02 |
| GCTAGCAGACCATTTGGGTCACTCAATGACGGGC | -0.0299 |
| ATATGTAGGCTATCGGGTCATTCAGTTTGCGCAT | 4.58 |
| TCATATAGGTAATATAGGTGAAAGTCGGCATCTA | 0.836 |
| CCTATTAGTTGACCATAACGGCAACCGAAGCTCG | 0.7 |
| CGTCAAAGTGCAAGGTAACGTAACAGAAAGCAGC | -0.0204 |
| CCTCGGAGGACAGATGGTCAGAGCTGTCCGCTTT | -0.581 |
| TCTTGTAGATCAAAGGTTAAGAACGCCGAAGCCT | 1.47 |
| CGTCCAAGGTCAGAGAGGTCAGTCAATGCCGAGT | 7.68 |

Reference: the supplement of paper PMC6555819
